IL1B secr inh: qHTS for Inhibitors of Inflammasome Signaling: IL-1-beta AlphaLISA Primary Screen. THP-1 LPS/ATP IL-1B secretion, AlphaLISA, 16 h; active compounds read low. activity change, % at 57.5 µM. 4.7% of 360,000 active. AID 743279, 2014; in the data active = activity change below about -50%; inconclusive = mostly about -30% to -49%
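THP-1 cells pretreated 1 hr with compounds (up to 57.5 uM final), then stimulated with LPS (250 ng/mL final) plus ATP (1.25 mM final); secreted IL-1B measured by AlphaLISA after 16 hr, decreased signal indicating inhibition.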
CtBP-E1A inh: qHTS Assay for Inhibitors of the CtBP/E1A Interaction | activity change, % (no concentration beside the values) | AlphaScreen GST-E1A/His-CtBP binding, 1536-well; active compounds read low | 0.49% of 340,000 active; in the data active = activity change below about -65%; inconclusive = mostly about -30% to -63%
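GST-E1A and His-tagged CtBP (125 nM each as 5X stock) were preincubated with pin-transferred compound for 2 h at 37 °C in the dark, then glutathione donor and nickel acceptor beads were added for 1 h before AlphaScreen reading.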
DT40 TDP1 CPT: qHTS for Inhibitors of human tyrosyl-DNA phosphodiesterase 1 (TDP1): qHTS in cells in presence of CPT | Potency, µM (series often up to 46.2 µM), inactives show at the highest dose activity change, negative = growth inhibition, most hits filed as inhibitors | AID 686979, 2013 | 12% of 420,000 active | chicken DT40 Tdp1-/-;hTDP1 cells + 20 nM CPT, ATP luminescence, 48 h; also: potency is read from the fitted curve at half-maximal effect; nearly all actives have a fitted effect of over 55% in size
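Chicken DT40 Tdp1-/- cells complemented with human TDP1, 400 cells/well, exposed to compounds plus 20 nM camptothecin for at least 48 h at 37 C; viability read as ATP content by CellTiter-Glo luminescence.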
DT40 TDP1 no CPT: qHTS for Inhibitors of human tyrosyl-DNA phosphodiesterase 1 (TDP1): qHTS in cells in absence of CPT | AID 686978, 2013 | DT40 Tdp1-/- hTDP1 cells, no CPT, ATP luminescence, 48 h | Potency, µM (doses to about 46.2 µM), for the others: top-dose activity change, negative = growth inhibition, hits mostly inhibitors | 15% of 420,000 active; also: potency is read from the fitted curve at half-maximal effect; nearly all actives have a fitted effect of over 55% in size
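Stably hTDP1-transfected Tdp1-null chicken DT40 cells were treated with library compounds minus camptothecin and grown for at least 48 hr at 37 °C, after which cellular ATP was quantified by luminescence.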
Six1-Eya2 blk: qHTS Assay for Inhibitors of the Six1/Eya2 Interaction; AlphaScreen GST-Six1/His-Eya2 binding, biochemical; active compounds read low; activity change, % (test concentration not listed); 0.56% of 360,000 active; in the data active = activity change below about -65%; inconclusive = mostly about -30% to -63%
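Compounds are tested against tagged Six1 and Eya2 proteins bridged by glutathione donor and nickel acceptor beads; after a one-hour incubation at 37 °C without light, AlphaScreen emission is recorded.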
TDP1 inh: qHTS Assay for Inhibitors of Tyrosyl-DNA Phosphodiesterase (TDP1); Tyrosyl-DNA phosphodiesterase 1 (Homo sapiens), Q9NUW8; recombinant TDP1, AlphaScreen DNA substrate cleavage; Potency, µM (series often up to 130 µM), without a hit: at the highest dose activity change, negative = inhibition, actives largely listed as inhibitors; 0.28% of 350,000 active; also: potency is read from the fitted curve at half-maximal effect; nearly all actives have a fitted effect of over 40% in size
Target sequence (Q9NUW8 whole entry, looked up): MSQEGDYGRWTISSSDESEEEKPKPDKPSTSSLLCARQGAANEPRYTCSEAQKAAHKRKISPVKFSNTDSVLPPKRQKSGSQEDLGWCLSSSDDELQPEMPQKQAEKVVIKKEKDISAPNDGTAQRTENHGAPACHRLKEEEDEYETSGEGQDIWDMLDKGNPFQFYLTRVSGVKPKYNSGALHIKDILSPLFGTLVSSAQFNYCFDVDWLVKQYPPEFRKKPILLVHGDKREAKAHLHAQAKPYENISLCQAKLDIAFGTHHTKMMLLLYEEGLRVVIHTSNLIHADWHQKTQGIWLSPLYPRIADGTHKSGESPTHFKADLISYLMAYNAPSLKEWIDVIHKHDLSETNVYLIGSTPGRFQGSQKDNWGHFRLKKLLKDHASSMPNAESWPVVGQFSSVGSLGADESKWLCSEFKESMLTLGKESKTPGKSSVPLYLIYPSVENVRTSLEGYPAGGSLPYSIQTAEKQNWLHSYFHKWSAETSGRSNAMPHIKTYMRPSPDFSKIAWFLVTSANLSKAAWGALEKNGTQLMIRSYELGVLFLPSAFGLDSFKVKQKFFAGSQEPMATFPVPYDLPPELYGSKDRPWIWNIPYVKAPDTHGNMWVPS
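Enzyme-compound mixtures sat 15 min at room temperature, followed by a 5 min reaction with 15 nM final substrate and 10 min with AlphaScreen beads. Recombinant human Tdp1 was used at 1 nM final.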
* = called active by the depositor. Shown are actives, neighbours in structure and some others; about 18% of the full set was active somewhere. Unless noted, calls follow the shape of the dose curve; as a rule, active = well fitted curve in the direction sought with a large enough effect; inconclusive = small, poorly fitted or top-dose-only effect, or another doubt; inactive = no such curve, though single readings can be large; an effect the other way counts as inactive or inconclusive. % is scaled to controls: 0 for no effect and ±100 for the full control effect.

`O=C1COc2ccc(C(=O)C[n+]3cccc(O)c3)cc2N1` gave IL1B secr inh 4, CtBP-E1A inh 1, DT40 TDP1 CPT -13%, DT40 TDP1 no CPT -11%, Six1-Eya2 blk -3 and TDP1 inh 6%.
Screening COc1ccc(CNC(=O)c2cc3c(C)nc4ccccc4c3o2)c(OC)c1 returned IL1B secr inh 45, CtBP-E1A inh -29, DT40 TDP1 CPT 16µM*, DT40 TDP1 no CPT 13µM*, Six1-Eya2 blk inconclusive and TDP1 inh -1%.
`COc1cc(NC(=O)C2=C(C)OCCS2)c(Cl)cc1C(=O)NCCN(C)C` gave IL1B secr inh -83*, CtBP-E1A inh -17, DT40 TDP1 CPT -4%, DT40 TDP1 no CPT -22% and Six1-Eya2 blk 1.
Cc1ccc(-c2nnn(CC(=O)N(c3ccc(F)cc3)C(C(=O)NC(C)(C)C)c3ccco3)n2)o1 (stereo not given) was read as IL1B secr inh 21, CtBP-E1A inh -2, DT40 TDP1 CPT -3%, DT40 TDP1 no CPT inconclusive, Six1-Eya2 blk 6 and TDP1 inh 2%.
For O=C(O)C1CC=CCC1C(=O)Nc1ccc(Oc2ccc(Cl)cc2)cc1 (stereo not given) the results were IL1B secr inh 6, CtBP-E1A inh -6, DT40 TDP1 CPT inconclusive, DT40 TDP1 no CPT inconclusive, Six1-Eya2 blk -4 and TDP1 inh 0%.
COc1cc(C(=O)NC2CCCNC2)cc(OC)c1OC (stereo not given) was read as DT40 TDP1 CPT 1%, DT40 TDP1 no CPT -3% and TDP1 inh 3%.
`COc1ccc(C(=O)N/N=C/c2ccc(N(C)c3ccccc3)cc2)cc1` gave IL1B secr inh inconclusive, CtBP-E1A inh 15, DT40 TDP1 CPT inconclusive, DT40 TDP1 no CPT 23µM* and Six1-Eya2 blk 10.
COc1cc(S(=O)(=O)NC2CCCCC2C)ccc1-n1cnnn1 (stereo not given) was read as IL1B secr inh 31, CtBP-E1A inh 0, DT40 TDP1 CPT -18%, DT40 TDP1 no CPT inconclusive, Six1-Eya2 blk -3 and TDP1 inh -2%.
For NC(=NC(=O)c1ccc(OCC(F)(F)F)nc1)c1ccc(Cl)cc1 the results were IL1B secr inh 24, CtBP-E1A inh 13, DT40 TDP1 CPT -2%, DT40 TDP1 no CPT -14% and Six1-Eya2 blk 10.
Screening COc1ccccc1/C=C1\C(=O)Nc2ccccc21 returned IL1B secr inh -16, DT40 TDP1 CPT inconclusive, DT40 TDP1 no CPT 21µM*, Six1-Eya2 blk 0 and TDP1 inh 8%.
`COc1ccc(CNc2ncnc3onc(-c4ccc(F)cc4)c23)cc1` gave DT40 TDP1 CPT 21µM*, DT40 TDP1 no CPT 29µM* and TDP1 inh 3%.
`Cc1cccc(-n2ncc3c(NCc4cccnc4)ncnc32)c1` gave IL1B secr inh -11, CtBP-E1A inh -13, DT40 TDP1 CPT inconclusive, DT40 TDP1 no CPT inconclusive and Six1-Eya2 blk 1.
For Cc1ccc(Cl)cc1NC(=O)CCS(=O)(=O)c1cccc2nonc12 the results were IL1B secr inh -2, CtBP-E1A inh 11, DT40 TDP1 CPT 15µM*, DT40 TDP1 no CPT inconclusive, Six1-Eya2 blk -1 and TDP1 inh 3%.
For COc1ccc(CCNc2oc(COc3cccc(C)c3)nc2C#N)cc1OC the results were DT40 TDP1 CPT inconclusive and DT40 TDP1 no CPT 23µM*.
For O=C(NN1CCOCC1)c1cc(-c2ccc(Cl)c(Cl)c2)nc2ccccc12 the results were IL1B secr inh -17, CtBP-E1A inh 8, DT40 TDP1 CPT inconclusive, DT40 TDP1 no CPT 1.3µM*, Six1-Eya2 blk -6 and TDP1 inh 3%.
`O=C(COc1ccccc1C(=O)Nc1cccc([N+](=O)[O-])c1)Nc1ccc(Br)cc1` gave DT40 TDP1 CPT 7.9µM* and DT40 TDP1 no CPT 16µM*.
Screening N#Cc1c(-c2ccccc2)nc(-c2ccncc2)[nH]c1=O returned IL1B secr inh 1, DT40 TDP1 CPT 15%, DT40 TDP1 no CPT 9%, Six1-Eya2 blk 1 and TDP1 inh 5%.
`COc1cc(CNC(=O)Nc2nc(C(N)c3ccccc3)cs2)cc(OC)c1OC` (stereo not given) gave IL1B secr inh -21, CtBP-E1A inh -25, DT40 TDP1 CPT 4%, DT40 TDP1 no CPT -20% and Six1-Eya2 blk inconclusive.
CCC(C)[C@H](N)C(=O)N[C@H]1CCC2C3CC=C4C[C@@H](O)CC[C@]4(C)C3CC[C@@]21C (stereo not given in full) was read as IL1B secr inh -111*, CtBP-E1A inh 9, DT40 TDP1 CPT inconclusive, DT40 TDP1 no CPT inconclusive and Six1-Eya2 blk 0.
Screening CCCC(=O)c1cc(F)c(N2CCN(S(=O)(=O)c3ccccc3)CC2)cc1C returned IL1B secr inh -59*, CtBP-E1A inh 9, DT40 TDP1 CPT 16µM*, DT40 TDP1 no CPT 11µM*, Six1-Eya2 blk 3 and TDP1 inh 4%.
C[C@H](NC(=O)[C@@H]1Cc2ccccc2CN1)C(=O)NC[C@H]1CC[C@H](C(=O)O)CC1 was read as IL1B secr inh -3, DT40 TDP1 CPT -22%, DT40 TDP1 no CPT inconclusive and Six1-Eya2 blk 9.
`CCOC(=O)C1CCN(C(=O)CC2(CC(=O)O)CCCC2)CC1` gave IL1B secr inh 0, CtBP-E1A inh 7, DT40 TDP1 CPT 13%, DT40 TDP1 no CPT 4% and Six1-Eya2 blk 4.
Cc1ccc(C)c(NS(=O)(=O)c2ccc3c(c2)CCCN3C(=O)C2CCC2)c1 was read as DT40 TDP1 CPT inconclusive, DT40 TDP1 no CPT inconclusive and TDP1 inh -2%.
CCOC(=O)Cn1nnc2c(sc3nc4c(c(-c5ccccc5)c32)CCC4)c1=O was read as IL1B secr inh -4, CtBP-E1A inh -1, DT40 TDP1 CPT 21µM*, DT40 TDP1 no CPT 16µM*, Six1-Eya2 blk 4 and TDP1 inh 1%.
For COc1ccc(CC(N)c2csc(NC(=O)c3ccccc3)n2)cc1 (stereo not given) the results were IL1B secr inh inconclusive, CtBP-E1A inh -17, DT40 TDP1 CPT inconclusive, DT40 TDP1 no CPT inconclusive and Six1-Eya2 blk -20.
